Experimental data as given in PubChem BioAssay AID604 (The Scripps Research Institute Molecular Screening Center, 2007).
Among all 60,000 compounds or so, about 210 (0.35%) were called active. What follows is part of a selection rich in actives, with near analogues and random picks from the rest. A number with no mark means an inactive call.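 Rule for the calls: active = inhibition above the screen-wide mean inhibition plus 3 SD (cut at about 18% in these data); inactive = the rest.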

Each compound was assayed against Rho-associated protein kinase 2 (Homo sapiens) (UniProt O75116) (assay: ROCK2 enzymatic activity blockers – biochemical, high-throughput, luminescence, primary screen (AID 604;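 note: plate controls were DMSO wells for no effect and Y-27632 control wells after no-enzyme background subtraction for full effect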)). Conditions: purified ROCK2, Kinase-Glo ATP depletion luminescence; at 6 µM; stronger effect = higher value.
Rho-associated protein kinase 2 (Homo sapiens), sequence (O75116 whole entry, looked up): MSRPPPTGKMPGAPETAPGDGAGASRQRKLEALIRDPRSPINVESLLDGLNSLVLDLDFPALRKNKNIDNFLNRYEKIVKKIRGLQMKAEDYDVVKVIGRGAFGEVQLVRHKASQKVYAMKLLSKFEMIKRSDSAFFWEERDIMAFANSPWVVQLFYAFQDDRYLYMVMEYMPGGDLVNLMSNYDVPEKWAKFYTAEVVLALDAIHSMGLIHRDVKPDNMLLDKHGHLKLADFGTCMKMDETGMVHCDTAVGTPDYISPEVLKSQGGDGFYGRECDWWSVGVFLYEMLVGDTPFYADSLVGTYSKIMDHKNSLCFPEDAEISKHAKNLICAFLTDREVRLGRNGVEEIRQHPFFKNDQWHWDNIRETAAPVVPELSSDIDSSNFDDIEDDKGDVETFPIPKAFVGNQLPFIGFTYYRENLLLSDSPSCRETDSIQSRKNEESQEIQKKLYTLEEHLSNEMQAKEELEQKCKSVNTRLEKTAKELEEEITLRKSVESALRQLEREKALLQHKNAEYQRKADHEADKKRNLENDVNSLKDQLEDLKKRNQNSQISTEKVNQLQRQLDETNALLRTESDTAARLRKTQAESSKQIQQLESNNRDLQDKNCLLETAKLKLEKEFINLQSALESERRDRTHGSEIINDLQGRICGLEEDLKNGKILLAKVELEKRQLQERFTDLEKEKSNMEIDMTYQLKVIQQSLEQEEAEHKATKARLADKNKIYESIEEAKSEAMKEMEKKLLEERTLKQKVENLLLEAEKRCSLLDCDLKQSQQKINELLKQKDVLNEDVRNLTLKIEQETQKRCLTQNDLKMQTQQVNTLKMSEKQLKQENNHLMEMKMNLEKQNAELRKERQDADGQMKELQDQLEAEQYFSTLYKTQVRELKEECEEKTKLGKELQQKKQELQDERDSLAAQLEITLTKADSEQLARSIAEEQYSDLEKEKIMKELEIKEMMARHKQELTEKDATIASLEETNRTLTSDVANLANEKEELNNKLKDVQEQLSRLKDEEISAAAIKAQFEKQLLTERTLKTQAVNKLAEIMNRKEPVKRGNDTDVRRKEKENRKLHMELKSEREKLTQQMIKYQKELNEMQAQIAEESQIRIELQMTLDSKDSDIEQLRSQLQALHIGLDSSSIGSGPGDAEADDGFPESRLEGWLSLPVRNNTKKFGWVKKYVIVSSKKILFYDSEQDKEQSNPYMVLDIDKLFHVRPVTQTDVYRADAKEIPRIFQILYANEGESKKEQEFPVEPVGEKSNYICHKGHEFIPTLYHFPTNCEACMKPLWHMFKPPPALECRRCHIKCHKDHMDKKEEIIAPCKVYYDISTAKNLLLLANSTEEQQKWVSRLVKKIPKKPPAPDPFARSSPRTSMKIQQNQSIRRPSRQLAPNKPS
`CC(=O)Cc1nsc(NC(=O)c2ccc(COc3ccc(C)cc3)o2)n1` showed an inhibition of 2.4%. `C(=C\c1ccccc1)/CSc1nnc(-c2cccnc2)n1Cc1ccco1` gave an inhibition of 5%. `O=C(CSc1nnc(-c2ccco2)n1Cc1ccccc1)NC(=O)NCc1ccco1` was tested, and the inhibition was 5.5%. For `CCCCN(C)C(=O)c1ccc2c(c1)N(CC)C(=O)c1ccccc1S2(=O)=O`, the inhibition was -4.8%. In the case of `Cc1ccccc1-c1nc(CS(=O)(=O)CC(=O)N2CCc3ccccc3C2)c(C)o1`, the inhibition is reported as -0.8%. In the case of `CCCOC(=O)c1cc2ccccc2oc1=O`, the inhibition is reported as 0.3%. Compound `CCOc1cc(S(=O)(=O)NCc2ccc3c(c2)OCO3)ccc1F` has an inhibition of 0.8%. `O=C(C1=C(O)C(=O)N(c2ncccn2)C1c1cccs1)c1ccco1` (stereo unspecified) was tested, and the inhibition was -11.1%. Work on `CCCCCCn1c(CN2CCCCC2)nc2c1c(=O)n(C)c(=O)n2C` yielded an inhibition of -1.3%. In the case of `CCCCCC(=O)Nc1ccc2oc(-c3ccncc3)nc2c1`, the inhibition is reported as 22.3% (active). With `CSc1ccc(S(=O)(=O)NCc2ccc(Cl)cc2)cc1` the inhibition was 5.4%. `Cc1ccc(O)c(NC(=O)COc2cc(C)ccc2C)c1` was tested, and the inhibition was 3.2%. For `CCOc1ncccc1C(=O)OCc1cn2cc(Cl)ccc2n1`, the inhibition was 12.7%. `CCN(CC)CCN1C(=O)C(=O)/C(=C(/O)c2ccc(OC)c(OC)c2)C1c1ccccn1` (stereo unspecified) showed an inhibition of 1.6%. `O=C(c1ccco1)N1CCN(C(=O)c2ccc(COc3ccc(F)cc3)o2)CC1` gave an inhibition of -1.9%. Compound `Nn1c(SCC(=O)NC(=O)NC2CCCC2)nnc1-c1ccccc1F` has an inhibition of 12.5%. In the case of `Cc1c(NC(=O)C(C)OC(=O)c2cc3c4ccccc4n(C)c3s2)c(=O)n(-c2ccccc2)n1C` (stereo unspecified), the inhibition is reported as 5.5%. With `Fc1cnc(N2CCOCC2)nc1NCc1ccccc1` the inhibition was -0.4%. Work on `Cn1c(=O)c2c(n(Cc3ccccc3)c1=O)NC(=O)C2CC(=O)N1CCc2ccccc2C1` (stereo unspecified) yielded an inhibition of 6.4%. `CCOC(=O)N1CCN(Cc2nc3c(c(=O)n(C)c(=O)n3C)n2Cc2ccccc2)CC1` showed an inhibition of 2.4%. Compound `CC(C)n1c(NCc2c[nH]c3ccccc23)nc2ccccc21` has an inhibition of 2.4%. `CCn1c(=N)n(CC(=O)c2cccc(OC)c2)c2ccccc21` gave an inhibition of -1.1%. `O=C(CC1N=C2c3ccccc3N=C(SCc3ccccc3Cl)N2C1=O)NCc1ccco1` (stereo unspecified) showed an inhibition of 2.8%. Compound `O=c1[nH]c(=O)n(Cc2ccco2)c2c1C(C(F)(F)F)(C(F)(F)F)N=C(c1ccco1)N2` has an inhibition of 5%. `O=C(NCc1cccnc1)c1ccc(CS(=O)(=O)c2ccc(Br)cc2)o1` gave an inhibition of 1.6%. In the case of `N#CCCn1cnc2ccccc21`, the inhibition is reported as 0.3%.
